From PubChem BioAssay (NCATS)
Inconclusive results are not listed. A call without a number means that no potency is given here. Activity calls are given as the source filed them. Unless noted, calls follow the shape of the dose curve; as a rule, active = well fitted curve in the direction sought with a large enough effect; inconclusive = small, poorly fitted or top-dose-only effect, or another doubt; inactive = no such curve, though single readings can be large; an effect the other way counts as inactive or inconclusive.

Tests used:
[1] = qHTS for differential inhibitors of proliferation of Plasmodium falciparum line Dd2 (AID 1882); settings: Potency: Plasmodium falciparum Dd2 proliferation inhibition; also: nearly all actives have a fitted effect of over 65% in size; also: potency is read from the fitted curve at half-maximal effect
How it was run: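 RBC culture, 0.3% parasitemia / 2.5% Hct final; cpd added by pin tool in DMSO; 72 h, 37 C, 5% CO2; lysis buffer + SYBR Green I, o/n RT dark; FI 485/535; norm. to artemisinin 0.29 uM and DMSO.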

[2] = target: Ferritin light chain (Equus caballus) (UniProt P02791); test: qHTS Validation Assay for Identification of Novel General Anesthetics (AID 2323); also: series mostly up to about 77 µM
Chain of Ferritin light chain (Equus caballus) (P02791 2-175 limits assumed): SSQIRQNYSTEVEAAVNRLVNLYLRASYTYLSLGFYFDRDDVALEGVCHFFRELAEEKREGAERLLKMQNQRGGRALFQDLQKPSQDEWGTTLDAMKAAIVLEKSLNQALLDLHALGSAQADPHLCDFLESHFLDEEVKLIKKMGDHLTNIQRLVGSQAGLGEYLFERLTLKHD
How it was run: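 10 uM horse-spleen apoferritin + 1-AMA (50% saturated, PBS); cpd pin-transferred, 10 min RT. Ex 380/Em 535 nm endpoint. Activity normalized between free 1-AMA and 1-AMA/apoferritin; 4-parameter Hill fit of concentration-response.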

[3] = target: ATP-dependent DNA helicase Q1 (Homo sapiens) (UniProt P46063); test: qHTS Validation Assay for Inhibitors of RecQ-Like Dna Helicase 1 (RECQ1) (AID 2353)
Chain of ATP-dependent DNA helicase Q1 (Homo sapiens) (P46063 whole entry, looked up): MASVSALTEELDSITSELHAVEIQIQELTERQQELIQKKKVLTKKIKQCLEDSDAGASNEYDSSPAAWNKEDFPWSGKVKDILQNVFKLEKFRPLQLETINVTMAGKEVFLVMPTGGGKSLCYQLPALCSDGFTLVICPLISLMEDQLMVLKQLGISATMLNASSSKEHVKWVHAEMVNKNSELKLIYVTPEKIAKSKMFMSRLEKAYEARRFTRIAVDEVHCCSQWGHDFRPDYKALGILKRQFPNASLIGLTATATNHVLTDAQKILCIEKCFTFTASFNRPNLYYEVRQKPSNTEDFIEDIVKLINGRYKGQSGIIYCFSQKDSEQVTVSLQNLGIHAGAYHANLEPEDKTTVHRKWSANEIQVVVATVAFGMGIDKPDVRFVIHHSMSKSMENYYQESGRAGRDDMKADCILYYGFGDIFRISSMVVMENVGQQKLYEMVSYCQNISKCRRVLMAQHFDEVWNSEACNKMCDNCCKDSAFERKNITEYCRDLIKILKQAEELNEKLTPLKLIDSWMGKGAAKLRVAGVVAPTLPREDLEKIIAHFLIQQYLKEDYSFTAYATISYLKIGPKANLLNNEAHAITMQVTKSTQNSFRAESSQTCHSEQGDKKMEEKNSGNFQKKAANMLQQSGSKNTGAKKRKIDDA
How it was run: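 RECQ1T1 50 nM; forked duplex (20 bp + 30-nt ss tails) 200 nM, ATP 2 mM final; pH 8.0, 2 mM MgCl2, 2.5 ug/ml poly(dI-dC); 15 min compound preincubation; discontinuous kinetic read over 2 h at RT.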

[4] = High Content Imaging Cell-Based qHTS for Inhibitors of the mTORC1 Signaling Pathway in MEF (Tsc2-/-, p53-/-) Cells (AID 2666);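 also: percent of cells scored positive for phospho-rpS6 Ser235/236 immunostaining by imaging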
How it was run: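 Tsc2-/-, p53-/- MEFs (empty-vector stable) grown in DMEM + 10% FBS were exposed to compounds for 24 hrs at 37 degree Celsius, fixed, and stained with Alexa-488 anti-phospho-rpS6 Ser235/236 plus Hoechst. Imaging gave the percentage of positive cells per well.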

[5] = High Content Imaging Cell-Based qHTS for Inhibitors of the mTORC1 Signaling Pathway in MEF Cells (AID 2667);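 also: Tsc2-/- p53-/- MEFs stably re-expressing wild-type Tsc2 exposed 24 h; series mostly up to about 38 µM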
How it was run: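 Tsc2-/-, p53-/- MEFs stably re-expressing WT Tsc2, grown in DMEM + 10% FBS, were treated with compounds for 24 hrs at 37 degree Celsius, fixed, and stained with Alexa-488 phospho-rpS6 Ser235/236 antibody plus Hoechst; results given as % positive cells.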

[6] = Cytometry Cell-Based qHTS for Inhibitors of the mTORC1 Signaling Pathway in MEF cells (AID 2668);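 also: Tsc2-/- p53-/- mouse embryonic fibroblasts stably re-expressing wild-type Tsc2; percent cells positive for phospho-rpS6 Ser235/236 relative to propidium iodide stain; series mostly up to about 38 µM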
How it was run: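 Read-out: phospho-rpS6 Ser235/236 immunofluorescence normalized to propidium iodide intensity, scored as % active cells against a rapamycin (7.5 nM) threshold. Cells: Tsc2-/-, p53-/- MEFs stably expressing WT Tsc2, compound-treated 24 hrs at 37 degree Celsius.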

[7] = target: Ubiquitin carboxyl-terminal hydrolase 2 (Homo sapiens) (UniProt O75604); test: qHTS Validation Assay for Inhibitors of Ubiquitin-specific Protease USP2a Using CHOP2 as the Reporter (AID 463106)
Chain of Ubiquitin carboxyl-terminal hydrolase 2 (Homo sapiens) (O75604 whole entry, looked up): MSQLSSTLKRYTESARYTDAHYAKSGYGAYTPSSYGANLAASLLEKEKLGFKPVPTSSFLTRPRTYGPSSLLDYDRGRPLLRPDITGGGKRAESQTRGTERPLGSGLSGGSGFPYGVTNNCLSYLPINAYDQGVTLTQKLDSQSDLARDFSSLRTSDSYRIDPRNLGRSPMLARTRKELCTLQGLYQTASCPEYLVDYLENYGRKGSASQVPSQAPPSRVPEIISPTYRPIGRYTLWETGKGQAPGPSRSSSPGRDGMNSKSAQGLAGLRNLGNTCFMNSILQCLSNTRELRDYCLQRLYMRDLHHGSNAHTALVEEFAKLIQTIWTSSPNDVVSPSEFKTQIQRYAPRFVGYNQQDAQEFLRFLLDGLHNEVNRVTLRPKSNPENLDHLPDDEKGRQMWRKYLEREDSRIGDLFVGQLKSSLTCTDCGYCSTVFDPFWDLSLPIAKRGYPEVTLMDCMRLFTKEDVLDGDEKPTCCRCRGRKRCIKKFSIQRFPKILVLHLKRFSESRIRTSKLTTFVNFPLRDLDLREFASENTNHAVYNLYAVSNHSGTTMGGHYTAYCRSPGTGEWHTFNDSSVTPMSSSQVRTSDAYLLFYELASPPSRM
How it was run: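 Readout was coupled fluorescence (Ex 485/Em 531 nm), read 60 min after adding 25 nM final Ub-CHOP2 and 25 nM reporter substrate. Beforehand, 10 nM final USP2 core had 30 min at RT with compound in pH 8.0 buffer. Curves were fitted after normalization to NEM and flagged for artifacts using time-zero reads.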

[8] = target: DNA polymerase III PolC-type (Bacillus subtilis (strain 168)) (UniProt P13267); test: qHTS Validation Assay for the Inhibitors of DNA Replication in Gram-Positive Bacteria (AID 485295);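 also: reconstituted holoenzyme with PolC plus beta clamp SSB and primase; PicoGreen fluorescence of double-stranded DNA made on primed circular M13 template; series mostly up to about 57 µM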
Chain of DNA polymerase III PolC-type (Bacillus subtilis (strain 168)) (P13267 whole entry, looked up): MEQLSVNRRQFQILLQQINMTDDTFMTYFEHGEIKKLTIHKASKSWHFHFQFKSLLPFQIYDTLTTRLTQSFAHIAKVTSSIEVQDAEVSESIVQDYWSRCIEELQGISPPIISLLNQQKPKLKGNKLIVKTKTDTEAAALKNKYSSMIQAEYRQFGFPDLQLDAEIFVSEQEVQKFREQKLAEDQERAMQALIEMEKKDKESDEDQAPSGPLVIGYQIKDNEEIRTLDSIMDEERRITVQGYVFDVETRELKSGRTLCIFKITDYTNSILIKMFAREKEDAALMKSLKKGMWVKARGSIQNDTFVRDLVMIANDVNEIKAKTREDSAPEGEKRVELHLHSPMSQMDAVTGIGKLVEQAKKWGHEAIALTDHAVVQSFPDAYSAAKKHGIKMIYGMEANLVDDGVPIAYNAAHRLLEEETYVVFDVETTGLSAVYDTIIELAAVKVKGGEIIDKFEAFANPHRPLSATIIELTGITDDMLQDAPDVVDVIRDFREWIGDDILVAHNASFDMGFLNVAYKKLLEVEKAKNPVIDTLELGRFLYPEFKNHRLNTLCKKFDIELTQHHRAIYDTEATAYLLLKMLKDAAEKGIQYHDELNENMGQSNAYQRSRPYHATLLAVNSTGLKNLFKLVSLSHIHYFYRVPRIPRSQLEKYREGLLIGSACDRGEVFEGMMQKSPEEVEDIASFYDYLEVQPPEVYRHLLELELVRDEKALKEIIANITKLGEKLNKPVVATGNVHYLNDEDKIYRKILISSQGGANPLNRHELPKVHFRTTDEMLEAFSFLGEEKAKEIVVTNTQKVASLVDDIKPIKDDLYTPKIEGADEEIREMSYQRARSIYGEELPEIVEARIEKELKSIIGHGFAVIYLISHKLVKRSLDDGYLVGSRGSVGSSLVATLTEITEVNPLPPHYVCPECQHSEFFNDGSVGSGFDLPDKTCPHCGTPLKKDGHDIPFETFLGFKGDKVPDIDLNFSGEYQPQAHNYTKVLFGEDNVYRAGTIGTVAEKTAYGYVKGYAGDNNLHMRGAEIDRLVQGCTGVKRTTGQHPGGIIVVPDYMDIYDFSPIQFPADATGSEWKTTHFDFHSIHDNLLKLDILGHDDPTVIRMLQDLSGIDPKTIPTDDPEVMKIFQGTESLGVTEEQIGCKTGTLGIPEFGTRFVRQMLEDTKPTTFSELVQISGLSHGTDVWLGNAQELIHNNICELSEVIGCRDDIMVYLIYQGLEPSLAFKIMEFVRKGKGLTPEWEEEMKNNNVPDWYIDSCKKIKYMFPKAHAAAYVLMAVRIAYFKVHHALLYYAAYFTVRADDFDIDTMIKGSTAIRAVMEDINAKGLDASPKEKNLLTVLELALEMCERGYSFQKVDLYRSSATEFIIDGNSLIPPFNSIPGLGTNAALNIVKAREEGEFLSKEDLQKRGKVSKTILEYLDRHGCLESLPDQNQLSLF
How it was run: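 PicoGreen fluorescence (ex 480–485/em 535–540 nm) reports dsDNA synthesized on ssM13Gori template with dNTPs/NTPs. Enzyme: holoenzyme rebuilt from purified PolC, beta subunit, SSB and primase. Compound preincubated before substrate addition; RT throughout.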

[9] = target: Tumor susceptibility gene 101 protein (Homo sapiens) (UniProt Q99816); test: qHTS Validation Assay for Iinhibitors of HIV-1 Budding by Blocking the Interaction of PTAP/TSG101 (AID 485342; calls by dose curve)
Chain of Tumor susceptibility gene 101 protein (Homo sapiens) (Q99816 whole entry, looked up, the tested form may be a part): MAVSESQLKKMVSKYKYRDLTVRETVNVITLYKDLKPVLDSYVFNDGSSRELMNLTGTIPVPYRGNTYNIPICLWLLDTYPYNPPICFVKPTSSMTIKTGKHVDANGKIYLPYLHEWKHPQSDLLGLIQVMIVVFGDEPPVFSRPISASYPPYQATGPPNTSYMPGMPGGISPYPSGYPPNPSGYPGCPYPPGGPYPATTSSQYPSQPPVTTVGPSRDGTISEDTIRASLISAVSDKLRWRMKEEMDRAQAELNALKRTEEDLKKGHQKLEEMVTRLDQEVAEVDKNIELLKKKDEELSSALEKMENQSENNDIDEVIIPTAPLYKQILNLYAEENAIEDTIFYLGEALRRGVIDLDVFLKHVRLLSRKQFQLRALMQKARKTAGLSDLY
How it was run: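 FP read-out: FITC-PTAP peptide, 50 nM final, binding Tsg101 binding domain, 10 uM final; 20 min r.t.; 10 mM HEPES pH 7.5, 0.15 M NaCl, 0.01% Tween 20, 3 mM EDTA, 0.1 mM TCEP.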

[10] = target: Beta-2 adrenergic receptor (Homo sapiens) (UniProt P07550); test: qHTS validation assay of beta-arrestin-biased ligands of beta2-adrenergic receptor (AID 485366)
Chain of Beta-2 adrenergic receptor (Homo sapiens) (P07550 whole entry, looked up): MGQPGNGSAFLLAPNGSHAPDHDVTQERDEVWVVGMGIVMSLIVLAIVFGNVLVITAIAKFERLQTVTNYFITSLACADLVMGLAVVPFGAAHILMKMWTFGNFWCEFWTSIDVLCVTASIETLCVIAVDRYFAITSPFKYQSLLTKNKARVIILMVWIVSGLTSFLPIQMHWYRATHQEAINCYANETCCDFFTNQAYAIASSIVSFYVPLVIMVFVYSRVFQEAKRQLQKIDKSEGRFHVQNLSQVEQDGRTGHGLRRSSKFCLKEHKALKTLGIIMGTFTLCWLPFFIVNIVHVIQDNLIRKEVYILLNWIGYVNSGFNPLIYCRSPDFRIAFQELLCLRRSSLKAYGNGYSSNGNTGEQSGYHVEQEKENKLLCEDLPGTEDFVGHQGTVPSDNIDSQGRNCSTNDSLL
How it was run: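 Agonist activity is measured as luciferase luminescence downstream of beta-arrestin recruitment to recombinant beta2-AR in Tango cells. Exposure lasts 18 hr at 37 degrees C, and curves are categorized by r2, response size and activity.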

[11] = qHTS Assay for Identification of Small Molecule Inducers of Hypoxia Response (AID 2120; active = well fitted curve in the direction sought with a large enough effect in the signal ratio, with a control signal flat, not every such curve was filed as active; the % refers to the signal ratio)
How it was run: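 Read-out: CCF4 FRET emission ratio 460nm/530nm (excitation 405nm), converted to %Activity, with AC50 fitted across a compound titration. ME-180 cells carried an HRE-driven beta-lactamase reporter; compound exposure 17 h, 37 degrees C.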

[12] = Cytometric Cell-Based qHTS for Inhibitors of the mTORC1 Signaling Pathway in MEF (Tsc2-/-, p53-/-) Cells (AID 2660);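 also: Tsc2 and p53 null MEFs carrying empty vector with compound for 24 h; percent of cells above a phospho-rpS6 to PI ratio cutoff in each well; series mostly up to about 38 µM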
How it was run: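 Readout: Alexa-488 phospho-rpS6 (Ser235/236) intensity divided by PI intensity, thresholded against 7.5 nM rapamycin wells and reported as % positive cells. PI cell count served as the viability measure. Compound exposure was 24 hrs at 37 degree Celsius.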

[13] = target: ATP-dependent 6-phosphofructokinase (Trypanosoma brucei brucei) (UniProt O15648); test: qHTS Validation Assay to Find Inhibitors of T. brucei phosphofructokinase (AID 485368)
Chain of ATP-dependent 6-phosphofructokinase (Trypanosoma brucei brucei) (O15648 whole entry, looked up): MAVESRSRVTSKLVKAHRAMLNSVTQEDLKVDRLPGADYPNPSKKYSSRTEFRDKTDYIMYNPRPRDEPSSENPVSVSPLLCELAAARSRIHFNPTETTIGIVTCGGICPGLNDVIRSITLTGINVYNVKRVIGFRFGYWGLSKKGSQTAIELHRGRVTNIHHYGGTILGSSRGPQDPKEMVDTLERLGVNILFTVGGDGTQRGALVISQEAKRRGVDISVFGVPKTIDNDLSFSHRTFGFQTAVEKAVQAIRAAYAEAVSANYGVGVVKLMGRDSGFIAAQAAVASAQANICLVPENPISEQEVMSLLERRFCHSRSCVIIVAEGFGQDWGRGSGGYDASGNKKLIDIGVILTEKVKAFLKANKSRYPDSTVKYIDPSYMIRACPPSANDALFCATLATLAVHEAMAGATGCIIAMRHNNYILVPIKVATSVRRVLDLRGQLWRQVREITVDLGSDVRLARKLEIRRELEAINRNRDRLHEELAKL
How it was run: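 Inhibition derived from concentration-response curves of luminescence, ranked by r2, response size and curve class; the underlying reaction used 1.25 nM PFK, 0.1 mM ATP and 0.5 mM F6P, 45 min, room temperature.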

[14] = Validation screen for small molecules that induce DNA re-replication in MCF 10A normal breast cells (AID 463097); also: nearly all actives have a fitted effect of over 60% in size
How it was run: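 250 MCF 10A cells/well; compound pin-transferred; 48 hr, 37 C, 5% CO2; Hoechst 40 min; imaged 405/500-530 nm. Hits = more high-intensity nuclei.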

[15] = Quantitative high throughput screen for delayed death inhibitors of the malarial parasite plastid, 96 hour incubation (AID 488745);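 also: luciferase-expressing P. falciparum in erythrocytes at 2% hematocrit and 0.1% parasitemia; series mostly up to about 29 µM; nearly all actives have a fitted effect of over 70% in size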
How it was run: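 Luciferase-expressing P. falciparum, infected RBCs 2% Hct/0.1% parasitemia (final); 96 h cpd exposure, 37 C, 5% CO2; RPMI 1640 + 0.5% Albumax, bicarbonate, gentamycin. Readout: luminescence loss = growth inhibition.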

[16] = qHTS for differential inhibitors of proliferation of Plasmodium falciparum line D10 (AID 1877);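 also: parasites grown with compound for 72 h before DNA staining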
[17] = qHTS for differential inhibitors of proliferation of Plasmodium falciparum line W2 (AID 1883); settings: Potency: Plasmodium falciparum W2 proliferation inhibition;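 also: potency is read from the fitted curve at half-maximal effect; parasites grown with compound for 72 h before lysis and staining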
[18] = qHTS for differential inhibitors of proliferation of Plasmodium falciparum line HB3 (AID 1886); settings: Potency: Plasmodium falciparum HB3 proliferation inhibition;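 also: parasites grown with compound for 72 h before SYBR Green readout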

| Structure (SMILES) | Potency [1] | outcome [2] | Potency [3] | Potency [4] | Potency [5] | Potency [6] | outcome [7] | outcome [8] | outcome [9] | outcome [10] | outcome [11] | Potency [12] | Potency [13] | outcome [14] | Potency [15] | Potency [16] | Potency [17] | Potency [18] |
| --- | --- | --- | --- | --- | --- | --- | --- | --- | --- | --- | --- | --- | --- | --- | --- | --- | --- | --- |
| COC(=O)C1=C(C)NC(C)=C(C(=O)OC)C1c1ccccc1[N+](=O)[O-] | inactive | inactive | inactive | inactive | inactive | inactive | inactive | inactive | inactive | inactive |  |  |  |  |  |  |  |  |
| C[C@]12C[C@H](O)[C@H]3[C@@H](CCC4=CC(=O)CC[C@@]43C)[C@@H]1CC[C@@H]2C(=O)CO |  |  |  | inactive | inactive |  | inactive | inactive | inactive | inactive | inactive | inactive | inactive |  |  |  |  |  |
| CNC(=O)Oc1ccc2c(c1)[C@]1(C)CCN(C)[C@@H]1N2C |  | inactive | inactive | inactive | inactive | inactive | inactive | inactive | inactive | inactive |  | inactive |  | inactive | inactive |  |  |  |
| CC1=C(/C=C/C(C)=C/C=C/C(C)=C/C(=O)O)C(C)(C)CCC1 |  |  | inactive | inactive | inactive | inactive | inactive | inactive | inactive | inactive |  | inactive |  |  |  | inactive | 14.1 µM (active) |  |
| CN(C)CCOC(C)(c1ccccc1)c1ccccn1 (stereo not drawn) | 10 µM (active) | inactive | inactive | inactive | inactive | inactive | inactive | inactive | inactive | inactive |  | inactive | inactive | inactive | inactive |  | 3.55 µM (active) | inactive |
